In PubChem BioAssay (NCI):
This is part of a sample that, as a whole, favours compounds with a hit. Of some 79,000 tested, about 15% had one in any assay. Values without a mark were called inactive. The source made the active and inactive calls. Cut-off read from the data, not from the text of the source: active = growth inhibition above about 70%; inactive = the rest.

Assay: NCI Yeast Anticancer Drug Screen. Data for the sgs1 mgt1 strain (AID 161);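 note: 0% = growth of cultures given vehicle only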
Details: S. cerevisiae sgs1 mgt1 strain, at 50.0 µM, active compounds read high
In short: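 Test agents were incubated with a DNA-repair-mutant yeast strain. Growth was then read and compared against vehicle-treated controls.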

With `O=C(CC(=O)N1N=C(N(c2ccccc2)c2ccccc2)CC1c1ccccc1)Nc1ccccc1` (stereo not given) as the compound, how does the growth inhibition read?
The growth inhibition was -2.1%.

Which growth inhibition does the source give for `NS(=O)(=O)c1ccc(NC(=O)Nc2cccc(Cl)c2)cc1` here?
The growth inhibition was 15.5%.

For `[O-][N+]1=C(c2ccccc2)C(c2ccccc2)C(c2ccccc2)O1` (stereo not given), which growth inhibition is on record?
Its growth inhibition is -2.4%.

With `O=[N+]([O-])c1ccc(F)cc1` as the compound, how does the growth inhibition read?
The growth inhibition was 2.3%.

Which growth inhibition does the source give for `COc1cc(C)c(C#N)c(OC)n1` here?
Its growth inhibition is 9.9%.

With `Clc1cc(Cl)c(SSc2cc(Cl)c(Cl)cc2Cl)cc1Cl` as the compound, how does the growth inhibition read?
The growth inhibition was -18.1%.

Which growth inhibition does the source give for `COc1cc2nccnc2c(N)c1OC` here?
Its growth inhibition is 7.75%.

With `O=C1c2ccccc2C(c2ccccc2)C1c1ccccc1` (stereo not given) as the compound, how does the growth inhibition read?
Its growth inhibition is 17.6%.

Which growth inhibition does the source give for `Cc1nc2c(=O)[nH]c(=S)[nH]c2[nH]c1=O` here?
Its growth inhibition is -2.1%.

With `N#CCCCCCCC(N)=O` as the compound, how does the growth inhibition read?
Its growth inhibition is 6.4%.

With `O=C(NNc1c(F)c(F)c(C(F)(F)F)c(F)c1F)c1ccccc1` as the compound, how does the growth inhibition read?
Its growth inhibition is -10.9%.

Which growth inhibition does the source give for `CCCCCCCCCCCCCCNC(=O)C(C)O` (stereo not given) here?
The growth inhibition was -15.7%.

With `NC(=O)Cc1nc(O)cc(=O)[nH]1` as the compound, how does the growth inhibition read?
The growth inhibition was -8.3%.

With `COc1cc(/C=N\N=C(/C)c2ccc(C)cc2C)cc(OC)c1OC` as the compound, how does the growth inhibition read?
The growth inhibition was 24.8%.

Which growth inhibition does the source give for `CSCNC(=S)Nc1ccc(Cl)c(Cl)c1` here?
The growth inhibition was 35%.

Which growth inhibition does the source give for `Brc1ccc(Nc2ccc(Br)cc2Br)c(Br)c1` here?
Its growth inhibition is 16.6%.

With `O=c1cc(-c2ccc(O)cc2)oc2cc(O)cc(O)c12` as the compound, how does the growth inhibition read?
Its growth inhibition is -8.45%.

For `O=C1CCCCCCCCCCC1Cc1cc(O)c(CC2CCCCCCCCCCC2=O)cc1O` (stereo not given), which growth inhibition is on record?
The growth inhibition was -5.95%.

Which growth inhibition does the source give for `Nc1nc(=S)c2[nH]cnc2[nH]1` here?
Its growth inhibition is -21.4%.

Which growth inhibition does the source give for `CC(=O)NO` here?
Its growth inhibition is 12.1%.

With `CC1(C)Cc2ccccc2C(C)(Cl)C(=O)N1` (stereo not given) as the compound, how does the growth inhibition read?
The growth inhibition was 6.4%.

With `Cc1ccc(C2(C)CC[C@@H]3C[C@@]32C)c(O)c1` (stereo not given in full) as the compound, how does the growth inhibition read?
The growth inhibition was 93.5% (active).

Which growth inhibition does the source give for `CCN(CC)C1Oc2cc3c(cc2C(c2cc(OC)c(O)c(OC)c2)C1C)OCO3` (stereo not given) here?
The growth inhibition was -7.7%.

With `NOCc1ccc(OCc2ccccc2)cc1` as the compound, how does the growth inhibition read?
Its growth inhibition is -6.7%.

With `CCC(=O)NN(C(C)=O)c1ccccc1` as the compound, how does the growth inhibition read?
Its growth inhibition is 6.4%.

With `Cc1[nH]c(=O)[nH]c(=O)c1C` as the compound, how does the growth inhibition read?
The growth inhibition was 1.8%.

For `COc1ccc(/C=C/C(=O)C(C)(C)CN2CCCCC2)cc1`, which growth inhibition is on record?
The growth inhibition was 20.5%.

Which growth inhibition does the source give for `C(=N\OCCc1ccccc1)/c1ccccn1` here?
The growth inhibition was -8.95%.

With `CCOC(=O)C(C(=O)c1cccnc1)C(C(=O)OCC)C(=O)c1cccnc1` (stereo not given) as the compound, how does the growth inhibition read?
The growth inhibition was 6%.

Which growth inhibition does the source give for `CCCCCCCCCCCCCCCCCC1=NCC(C)O1` (stereo not given) here?
The growth inhibition was -0.35%.

With `CC(O)c1ccc2c(c1)Nc1ccccc1S2` (stereo not given) as the compound, how does the growth inhibition read?
Its growth inhibition is -16.4%.

For `Cc1nn(C)c(C#N)c1[N+](=O)[O-]`, which growth inhibition is on record?
The growth inhibition was -36.3%.

For `CCC(C)NC(=O)c1ccccc1C` (stereo not given), which growth inhibition is on record?
The growth inhibition was -3.2%.

With `CSC(=S)Nc1cc(C)cc(C)n1` as the compound, how does the growth inhibition read?
The growth inhibition was 62.1%.

Which growth inhibition does the source give for `COc1cc2c(cc1OC)C(=O)C1(CO)COC(=O)C1C2` (stereo not given) here?
Its growth inhibition is -2.15%.

Which growth inhibition does the source give for `CC(=O)Nc1nc(C)c(CC/C=C/c2ccc([N+](=O)[O-])cc2)c(Cl)n1` here?
Its growth inhibition is 38%.

Which growth inhibition does the source give for `CC(=O)N/N=C1\NN(C(C)=O)C2(S1)C(=O)Nc1ccccc12` (stereo not given) here?
The growth inhibition was 68.8%.

For `O=C(O)C(=Cc1cccc2ccc3ccccc3c12)C(=O)O`, which growth inhibition is on record?
The growth inhibition was -4.8%.

Which growth inhibition does the source give for `COC(=O)c1ccc(OC(=O)Nc2ccc(Br)cc2)cc1` here?
The growth inhibition was 27%.

Which growth inhibition does the source give for `O=C(Nc1ccccc1Cl)c1ccc(Cl)cc1` here?
Its growth inhibition is 8.05%.
